Screening data (PubChem)
The list is not random: actives were taken first. Their share in the collection is about 6%.
D3 antag = antagonists of human D3 dopamine receptor; P35462; D3R cells, DiscoveRx beta-arrestin luminescence, antagonist mode; hits give low values; max response, negative = inhibition, %; 360,000 compounds, 2.5% hits; AID 652054; in the data active = max response below about -50%; inconclusive = no clear call, values can overlap the other calls; note: % is set by controls: 0 for no effect and ±100 for the full control effect
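Cells expressing the human receptor were seeded at 1500 cells/well, incubated overnight at 37 degrees C in 5% CO2, then exposed to library compounds with dopamine controls for 90 minutes at 37 degrees C before luminescent detection.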
D1 agonist = human D1 receptor agonism; P21728; HEK293 T-REx D1 cells, calcium flux, agonist mode; activation, % at 2 µM; 360,000 compounds, 1% hits; AID 504660; in the data active = activation above about 30%; note: 0% is about no effect
Target sequence (P21728 whole entry, looked up): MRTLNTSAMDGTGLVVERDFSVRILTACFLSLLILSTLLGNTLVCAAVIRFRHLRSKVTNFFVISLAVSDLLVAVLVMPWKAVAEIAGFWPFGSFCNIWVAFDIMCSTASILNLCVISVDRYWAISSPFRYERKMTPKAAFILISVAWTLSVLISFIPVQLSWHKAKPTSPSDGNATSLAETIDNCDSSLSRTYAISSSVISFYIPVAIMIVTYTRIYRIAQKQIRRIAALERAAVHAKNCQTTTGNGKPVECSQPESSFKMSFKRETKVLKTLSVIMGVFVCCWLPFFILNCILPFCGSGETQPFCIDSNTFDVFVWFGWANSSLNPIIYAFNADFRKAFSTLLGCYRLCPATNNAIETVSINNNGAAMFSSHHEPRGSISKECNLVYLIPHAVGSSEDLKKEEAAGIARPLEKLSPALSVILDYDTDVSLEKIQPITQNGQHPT
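Inducible HEK293 T-REx D1 cells, force-coupled to calcium signalling, were plated at 4000 cells/well with tetracycline and held overnight at 30 C. After no-wash calcium dye loading, compound-evoked calcium rise over 180 s flagged agonists.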
D1 PAM = enhances dopamine response at the human D1 receptor | P21728 | HEK293 TREx D1 cells, calcium flux, dopamine EC20 potentiation | potentiation, % at 10 µM | 360,000 compounds, 0.036% hits | AID 504651; in the data active = potentiation above about 30%; note: 0% is about no effect
D1 antagonist = blocks dopamine activation of the human D1 receptor; P21728; HEK293 TREx D1 cells, calcium flux, dopamine EC80; hits give low values; activity change, negative = inhibition, % at 10 µM; 360,000 compounds, 3.2% hits; AID 504652; in the data active = activity change below about -30%; note: % is set by controls: 0 for no effect and ±100 for the full control effect
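Calcium flux readout: force-coupled, inducible Hek293 Trex D1 line, cells induced overnight at 30 C with tetracycline, dye-loaded 30–90 min at RT. Antagonism scored against EC80 dopamine challenge given 180 s after compound.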
D3 ag = activates the human D3 dopamine receptor | P35462 | D3R DiscoveRx beta-arrestin cells, luminescence, 90 min | max activation, % | 410,000 compounds, 0.58% hits | AID 652048; in the data active = max activation above about 30%; note: 0% is about no effect
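Cells at 1500/well, incubated overnight, then treated with pinned compounds (dopamine as control) for 90 min at 37 degrees C. DiscoveRx reagent added for 30 - 60 minutes at room temperature; luminescence read.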
The depositor's hits bear a star; u = inconclusive; x = no result given.

SMILES	D3 antag	D1 agonist	D1 PAM	D1 antagonist	D3 ag
COc1ccccc1CCc1nnc(CCC(=O)NCC[C@@H]2C[C@@H]3C=C[C@H]2C3)o1	-62*	0	2	7	3
CN(C(=O)c1cccc(NC(=O)Cc2ccc(NC(=O)C3CCCN(C(=O)C4CC4)C3)cc2)c1)C1CCCCC1 (configuration not stated)	22	x	x	x	-22
CCOc1cc(C(=O)Nc2ccc([N+](=O)[O-])cn2)cc(OCC)c1OCC	-24	4	-5	-51*	-45
CCCNC(=O)CSc1nnc(NC(=O)C2CC(=O)N(c3ccccc3OC)C2)s1 (configuration not stated)	10	x	x	x	8
Cc1onc(-c2ccccc2)c1C(=O)NCCc1ccncc1	-11	4	-2	-2	-11
CSc1cccc(NC(=O)c2ccc(CN3CCc4ccccc4C3)cc2)c1	-96*	2	-5	14	-7
CCOC(=O)c1c(C)[nH]c(C(=O)N(C)Cc2cccc(OC)c2OC)c1C	-2	38*	-7	2	-9
O=C(CCNC(=O)c1ccco1)Nc1ccc(OC(F)F)c(Cl)c1	0	2	-8	-31*	-16
CCN(CC)S(=O)(=O)c1cccc(S(=O)(=O)c2cccc(S(=O)(=O)N(CC)CC)c2)c1	12	26	-6	-18	36*
CC(C)(C)n1nnnc1C(c1cc2ccccc2o1)N(CCC#N)Cc1ccccc1 (configuration not stated)	-14	x	x	x	-4
O=C(NCCC1=CCCCC1)c1[nH]c(C(F)(F)F)nc1-c1ccccc1	-6	x	x	x	112*
CN(CC(=O)N1CCc2ccccc21)S(=O)(=O)c1ccc(Cl)cc1	-8	-3	-1	-11	-18
CCOc1cccc(-c2c(C(=O)N/N=C/c3ccncc3)nnn2-c2nonc2N)c1	2	5	17	12	-3
O=[N+]([O-])c1ccc(N2CCNCC2)cc1Sc1nc2ccccc2[nH]1	-66*	1	-5	0	-16
CCOC(=O)C1(Cc2cccc(OC)c2)CCN(CCO)CC1	6	2	-7	-1	5
O=C(Nc1ccc(S(=O)(=O)N2CCOCC2)cc1)C1CCCCC1	u	6	43*	-2	-10
CCOC(=O)CN1C(=O)S/C(=C/C=C/c2ccc(N(C)C)cc2)C1=O	-1	105*	-6	-18	-1
O=C(COc1ccc(Cl)cc1Cl)NC(=O)N1CCOCC1	-58*	0	5	10	-5
C[C@H](O)[C@@H]1CN2CCc3c([nH]c4ccccc34)[C@@H]2C[C@@H]1N(C)C(=O)NC1CCCCC1	-58*	x	x	x	-15
COc1ccc(-n2c(=O)c3sc4ccccc4c3n(CC(=O)Nc3ccccc3F)c2=O)cc1	x	4	-2	-3	6
Cc1cccc(OCCCCn2c(CO)nc3ccccc32)c1	-11	1	-5	-38*	4
N#CC1=C(N)OC2=C(CCC/C2=C/c2ccoc2)C1c1ccoc1 (configuration not stated)	x	10	1	3	x
COc1ccc(Cc2c(C(C)(C)C)nc3cc(C)c(Br)c(C)n23)c(C)c1	38	x	x	x	8
COc1ccc(CNC(=O)c2cnc(N(C)C)nc2)cc1	x	2	0	-1	1
COc1ccc(CNC(=O)c2ccc3c(c2)N(Cc2cccc(Cl)c2)C(=O)c2ccccc2S3)c(OC)c1	x	1	-2	-28	8
SMILES	D3 antag	D1 agonist	D1 PAM	D1 antagonist	D3 ag
Oc1ccc(C[C@@H]2CNCCN2CCC23CC4CC(CC(C4)C2)C3)cc1	10	95*	2	34	-1
CC(C)n1c(NCc2nc3ccccc3n2C)nc2ccccc21	-93*	-1	1	-22	-11
COc1ccccc1CNC(=O)C1CCC(=O)N(CCCN2CCCC2=O)C1 (configuration not stated)	6	3	-8	-23	3
CCCNC(=O)c1ccc(N2CCC3(CC2)CC(c2ccccc2)=NO3)c(NC(=O)c2ccccc2)c1	61	0	-6	-2	13
Cc1ccc(CNC(=O)CN2C(=O)CSc3ccc(S(=O)(=O)N4CCCC4)cc32)cc1	x	1	-3	7	-16
Cc1c(-c2nsc(NC(=O)c3ccc(Cl)cc3)n2)nnn1-c1ccc(C(C)C)cc1	x	5	-1	-15	-6
COc1cccc(NS(=O)(=O)c2ccc(S(=O)(=O)N3CCOCC3)cc2)c1	14	4	2	8	40*
Cc1c(NC(=O)CN2C(=O)NC(C)(c3ccccc3)C2=O)c(=O)n(-c2ccccc2)n1C (configuration not stated)	-9	3	-5	-32*	-7
Cc1ccc(NC(=O)c2ccc(CSc3nnc(C)s3)cc2)cc1	11	125*	35*	-10	-6
O=C(Nc1ccc(Cl)cc1)c1ccc2c(c1)N(Cc1ccccc1)C(=O)c1ccccc1S2(=O)=O	x	17	-4	-17	-25
Cc1nn(C)c(NC(=O)c2ccccc2Cl)c1Cl	1	1	-6	-38*	3
CCCCS(=O)(=O)N[C@@H](Cc1ccc(OCCCCC2CCNCC2)cc1)C(=O)O	x	x	x	x	0
NC(=O)c1ccc(NC(=O)COC(=O)CCCc2c[nH]c3ccccc23)cc1	0	2	-1	-30*	-3
COc1ccccc1CNC(=O)C[C@H]1CC[C@@H]2[C@H](COC[C@H](O)CN2Cc2ccc3c(c2)OCO3)O1	-3	x	x	x	-5
O=C(N/N=C/c1cc([N+](=O)[O-])ccc1O)c1c[nH]c2ccccc12	-29	0	-5	-15	-5
CCn1c(SCC(=O)Nc2c(C)cccc2C)nnc1-c1nonc1NC(C)=O	x	9	0	11	-2
O=[N+]([O-])c1ccc(S(=O)(=O)NCC(c2cccnc2)N2CCc3ccccc3C2)cc1 (configuration not stated)	3	1	-5	-16	-4
CC(C)CN(C(=O)COC(=O)c1ccccc1SCC(=O)NC1CCCCCC1)C1CCS(=O)(=O)C1 (configuration not stated)	5	1	2	-42*	1
COc1cc(N2C(=O)C=CC2=O)c(OC)cc1Cl	-89*	3	-6	-23	-30
CCN(CC)c1ccc(NC(=O)CCS(=O)(=O)c2ccc3c(c2)oc(=O)n3C)c(C)c1	x	0	4	-2	-17
Cc1ccc(C)c(-c2cc(C(=O)Nc3sc(C)c(C)c3C(N)=O)c3ccccc3n2)c1	15	4	1	5	46*
C[C@]12C=CC(=O)N[C@@H]1CC[C@@H]1[C@@H]2CC[C@]2(C)[C@@H](C(=O)Nc3cc(C(F)(F)F)ccc3C(F)(F)F)CC[C@@H]12	x	x	x	x	-17
COc1ccc(OC)c(/C=C2/Sc3ccccc3C2=O)c1	-12	312*	8	-2	-3
C[C@H](NC(=O)OC(C)(C)C)c1nnc(SCc2ccc(Cl)cc2Cl)o1	x	9	-3	-2	-10
COC(=O)[C@@H]1C[C@@]2(O)[C@@H](O)[C@@H](O)[C@@H](O)C[C@H]2N1CC1CCCCC1	0	13	0	-56*	3
NC1=NC[C@H](Cc2ccccc2)N1CCc1cccc(F)c1	1	1	-3	-37*	12
